Experimental findings from PubChem BioAssay AID1053 (University of Pittsburgh Molecular Library Screening Center, 2008) are described below.

Several values for one entry are separate records, joined by “and”; a condition that tells them apart may be missing. Equal entries are not always repeated. A number with no mark means an inactive call. Activity calls are given as the source filed them. The rule behind the calls is not given here.

Serine/threonine-protein kinase PLK1 (Homo sapiens), sequence (P53350 whole entry, looked up, the tested form may be a part): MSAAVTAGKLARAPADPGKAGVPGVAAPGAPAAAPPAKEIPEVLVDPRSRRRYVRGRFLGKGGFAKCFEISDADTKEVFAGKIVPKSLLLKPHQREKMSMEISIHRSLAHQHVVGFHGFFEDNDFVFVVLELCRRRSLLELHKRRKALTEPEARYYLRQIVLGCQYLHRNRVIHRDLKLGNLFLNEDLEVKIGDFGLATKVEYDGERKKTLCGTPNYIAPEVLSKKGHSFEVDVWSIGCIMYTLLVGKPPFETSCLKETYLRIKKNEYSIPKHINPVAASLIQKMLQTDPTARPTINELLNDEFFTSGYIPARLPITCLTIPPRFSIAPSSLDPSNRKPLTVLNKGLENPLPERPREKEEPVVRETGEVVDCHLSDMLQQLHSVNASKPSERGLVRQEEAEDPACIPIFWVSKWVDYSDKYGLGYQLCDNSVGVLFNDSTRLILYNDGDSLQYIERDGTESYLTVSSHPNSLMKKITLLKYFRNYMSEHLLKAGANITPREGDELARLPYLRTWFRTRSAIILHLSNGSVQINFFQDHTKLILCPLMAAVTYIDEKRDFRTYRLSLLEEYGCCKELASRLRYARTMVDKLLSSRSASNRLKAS

The assay addresses Serine/threonine-protein kinase PLK1 (Homo sapiens) (UniProt P53350). Briefly: Plk1 polo box domain binding inhibitors, SAR follow-up, biochemical, fluorescence polarization, purchased analogs (AID 1053). To be noted: Plk1 PBD fluorescence polarization peptide binding; at 20 µM; active compounds read high.
What is called inhibition is the relative decrease from the control value, in per cent. As to `CCn1nc(-c2ccccc2)nc2c(=O)n(C)c(=O)nc1-2`, the inhibition is -2.54%.
For `Cn1nc(-c2ccccc2)nc2c(=O)n(C)c(=O)nc1-2` the value was 31.4%; for `Cc1ccc(-c2nc3c(=O)n(C)c(=O)nc-3n(C)n2)cc1`, 43.1%.
In the case of `O=C1NC(=O)C(=Cc2c3ccccc3cc3ccccc23)C(=O)N1`, the inhibition was -41.5%.
For the molecule `Cn1c(O)c(C(=O)c2ccccc2Cl)c(=O)n(C)c1=O`, the inhibition was -36.4%.
For `COc1cc(C=C2C(=O)NC(=O)NC2=O)cc(Cl)c1O` the value was -40.9%; for `COc1cc(Br)cc(C=C2C(=O)NC(=O)NC2=O)c1O`, -39.8%.
For `CCn1nc(-c2ccc([N+](=O)[O-])cc2)nc2c(=O)n(C)c(=O)nc1-2` the value was 60.6% (active).
For `CCN(CC)CCOC(=O)c1ccc(N=Cc2c(O)[nH]c(=O)[nH]c2=O)cc1` the value was -148% and -184%; for `CCn1nc(-c2ccccc2Cl)nc2c(=O)n(C)c(=O)nc1-2`, 43.6%; for `CCCC(=O)c1c(O)[nH]c(=O)[nH]c1=O`, -47.7% and -64.6%.
For `CCOC(=O)c1ccc(N=C(c2ccccc2)c2c(O)n(C)c(=O)n(C)c2=O)cc1`, the inhibition is -58.1%.
Turning to `O=C1NC(=O)C(=Cc2cccn2-c2ccc([N+](=O)[O-])cc2)C(=O)N1`, the inhibition is -40.9%.
